Some test systems named below: T-47D breast; MDA-MB-435 melanoma; SW-620 colon; MCF7 breast; HCT-116 colon; HCC-2998 colon; KM12 colon.
Test in all cases: NCI-60 one-dose screen, 48 h (100 = growth as untreated, 0 = no growth, -100 = all killed)
Settings in all cases: 10 µM unless noted

Each structure is given as a SMILES string. About 83,000 compounds went through this panel and 20% of them were active in at least one assay; those are over-represented in the sample as a whole.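 Method: cells in 96-well plates; compound added at one concentration; 48 h incubation; percent growth measured; values under 10 scored active.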 Values without a mark were called inactive. Calls of active or inactive are those of the source.

On to `C=Cc1cnc(Nc2ccc(OC)cc2)nc1NCCCNC(=O)C1CCC1`, for which the growth in the assay on T-47D breast was 66.8%; in the assay on MDA-MB-435 melanoma it was 70.3%; in the assay with SW-620 colon, 47.5%; with MCF7 breast, 53.6%; in the assay with HCT-116 colon, 21.5%; with HCC-2998 colon it was 78.8%.

With `C=CCn1c(SCC(=O)Nc2ccc(/C(C)=N/O)cc2)nnc1-c1cc(-c2ccc(S(N)(=O)=O)cc2)nc2ccccc12`, the growth with T-47D breast was 27.4%; in the assay on MDA-MB-435 melanoma it was 67.3%; in the assay on SW-620 colon, 84.2%; with MCF7 breast, 43.3%; in the assay on HCT-116 colon it was 77.7%; with KM12 colon it was 86.5%.

As for `N#CC1=C(N)Oc2ccc3ccccc3c2C1c1ccc([N+](=O)[O-])cc1` (stereo unspecified), the growth was 82.5% in the assay with T-47D breast; -51.3% (active) in the assay on MDA-MB-435 melanoma; 100% in the assay on SW-620 colon; 66% with MCF7 breast; 85.5% in the assay on HCT-116 colon; 95.5% in the assay with KM12 colon.

Regarding `O=c1cc(-c2ccccc2)[nH]c2ncc(-c3ccc(F)cc3)n12`, the growth was 74.3% with T-47D breast; -12% (active) in the assay on MDA-MB-435 melanoma; 40.3% with SW-620 colon; 57.8% with MCF7 breast; 51.3% with HCT-116 colon; 75.6% with HCC-2998 colon. Besides, in the assay on KM12 colon, the growth is 44.4%.

For `N#Cc1nc(-c2ccccc2)oc1S(=O)(=O)N1CCN(c2ccc(F)cc2)CC1`, the growth with T-47D breast was 55.8%; with MDA-MB-435 melanoma, 67.5%; in the assay with SW-620 colon, 32.9%; in the assay with MCF7 breast it was 38.5%; in the assay on HCT-116 colon it was 52.8%; with HCC-2998 colon, 94%. Also, the growth in the assay on KM12 colon is 81.9%.

For `O=C(/C=C/C12c3ccccc3C(c3ccccc31)C1C(=O)NC(=O)C12)c1ccc(Br)cc1` (stereo unspecified), the growth with T-47D breast is 36.8%; in the assay on MDA-MB-435 melanoma, 18.5%; with SW-620 colon, 15.3%; in the assay with MCF7 breast, 10.1%; in the assay with HCT-116 colon, 26.6%; with HCC-2998 colon it was 95.3%. The growth in the assay on KM12 colon was 55.5%.

For `Fc1cc(Nc2ccc3c(OCCCN4CCOCC4)cccc3n2)ccc1Cl`, the growth was 48.2% with T-47D breast; 32% with MDA-MB-435 melanoma; -32.2% (active) in the assay with SW-620 colon; 14.2% in the assay on MCF7 breast; 3.61% (active) with HCT-116 colon; -58.2% (active) in the assay on HCC-2998 colon. Further, the growth in the assay on KM12 colon is -21.8% (active).

On to `CS(=O)(=O)c1ccc(NC(=O)c2ccccc2)nc1`, for which the growth was 98.9% in the assay with T-47D breast; 111% in the assay on MDA-MB-435 melanoma; 100% in the assay on SW-620 colon; 101% in the assay with MCF7 breast; 95.3% in the assay with HCT-116 colon; 107% in the assay with HCC-2998 colon.

With `CN(CCCNC(=O)CCOCCOCCOCCNC(=O)Cc1ccc2ccc3cccc4ccc1c2c34)CCCNc1cc(-c2ccc3ccccc3c2)nc2ccccc12`, the growth was -80.9% (active) in the assay on T-47D breast; -79.6% (active) in the assay on MDA-MB-435 melanoma; -79.6% (active) in the assay with SW-620 colon; -82.3% (active) in the assay with MCF7 breast; -98.2% (active) with HCT-116 colon; -87.4% (active) in the assay on HCC-2998 colon. In addition, in the assay on KM12 colon, the growth was -86.6% (active).

As to `CCNc1ccc(-c2nc3ccccc3n3cccc23)cc1`, the growth in the assay on T-47D breast is 55.1%; in the assay with MDA-MB-435 melanoma, 80.7%; in the assay on SW-620 colon, 92.5%; with MCF7 breast, 34.4%; in the assay with HCT-116 colon it was 88.9%; with HCC-2998 colon it was 92.4%. Also, in the assay on KM12 colon, the growth is 72.8%.

As to `C=C(C)[C@@H]1CC[C@]2(COC(C)=O)CC[C@]3(C)[C@H](CC[C@@H]4[C@@]5(C)CCCN(C(C)=O)C(C)(C)[C@@H]5CC[C@]43C)[C@@H]12`, the growth in the assay with T-47D breast is 10.9%; in the assay with MDA-MB-435 melanoma, 4.85% (active); with SW-620 colon it was -53.9% (active); with MCF7 breast, 19.7%; in the assay on HCT-116 colon it was -35.7% (active); with HCC-2998 colon, -28.8% (active).

For the molecule `CN(C)S(=O)(=O)Oc1ccc(-c2sc3cc(OS(=O)(=O)N(C)C)ccc3c2C(=O)c2ccc(OCCN3CCCCC3)cc2)cc1`, the growth in the assay with T-47D breast is 44.8%; with MDA-MB-435 melanoma, 78.6%; with SW-620 colon, 30.5%; in the assay on MCF7 breast it was 26.4%; in the assay on HCT-116 colon, 40.8%; in the assay on HCC-2998 colon, 89.2%. In the assay with KM12 colon, the growth is 73.7%.

Regarding `CCn1cc(CNc2ccc(C(=O)Nc3cc4cc(OC)c(OC)cc4c(C)n3)cc2)cn1`, the growth was -3.23% (active) with T-47D breast; 10.5% in the assay with MDA-MB-435 melanoma; 75.3% with SW-620 colon; 46.6% in the assay on MCF7 breast; 46.8% with HCT-116 colon; 87.8% in the assay on HCC-2998 colon. Moreover, the growth with KM12 colon was 33.3%.

For `COc1ccc(C2=CC(c3cc(OC)c(OC)c(OC)c3)n3ncnc3N2)cc1` (stereo unspecified), the growth with T-47D breast is 62.9%; in the assay on MDA-MB-435 melanoma, -21.9% (active); in the assay on SW-620 colon it was 21.5%; in the assay on MCF7 breast it was 15%; in the assay with HCT-116 colon, 0.658% (active); in the assay with HCC-2998 colon, 26.5%. In addition, in the assay on KM12 colon, the growth is 6% (active).

For `C[C@H](CCCC(=O)NCC#CCN1CCN(C)CC1)[C@H]1CC[C@H]2[C@@H]3CC[C@@H]4CC(=O)CC[C@]4(C)[C@H]3CC[C@]12C`, the growth in the assay on T-47D breast was 101%; in the assay on MDA-MB-435 melanoma it was 95.5%; in the assay with SW-620 colon, 98.7%; in the assay with MCF7 breast, 79.7%; in the assay on HCT-116 colon it was 68.2%; with HCC-2998 colon, 104%. For the same molecule, in the assay on KM12 colon, the growth was 99.8%.

Regarding `O=C(/C=C(O)/C=C/c1cccc2[nH]ccc12)/C=C/c1cccc2[nH]ccc12`, the growth in the assay with T-47D breast was 65%; in the assay with MDA-MB-435 melanoma it was -2.09% (active); in the assay with SW-620 colon, 50.5%; in the assay with MCF7 breast, 16.5%; in the assay with HCT-116 colon, 46.3%; in the assay on HCC-2998 colon it was 102%. For the same molecule, the growth in the assay on KM12 colon was 95.3%.

With `CCCCCN(CCCCC)CC(O)c1cc(C)c2ccc3cc(C(C)C)ccc3c2c1` (stereo unspecified), the growth in the assay on T-47D breast was 53.3%; in the assay on MDA-MB-435 melanoma, 0.846% (active); in the assay with SW-620 colon, -75.3% (active); in the assay on MCF7 breast, -86.2% (active); with HCT-116 colon, -84.8% (active); with HCC-2998 colon, -50.8% (active). In addition, the growth with KM12 colon was -64.7% (active).

On to `Cn1cc(-c2ccc(-c3cn(C)c4ccc(Cl)cc34)[nH]2)c2cc(Cl)ccc21`, for which the growth in the assay with T-47D breast is -51.1% (active); with MDA-MB-435 melanoma it was 19.5%; in the assay with SW-620 colon, -83.1% (active); in the assay on MCF7 breast, 18.8%; in the assay with HCT-116 colon it was -85.5% (active); in the assay with HCC-2998 colon, -72.2% (active). Moreover, in the assay on KM12 colon, the growth was -33.5% (active).

As for `CCOC(=O)/C=C1\S/C(=N\Nc2cc(=O)[nH]c3ccccc23)N(c2ccccc2)C1=O`, the growth with T-47D breast is 94.6%; in the assay on MDA-MB-435 melanoma, 106%; in the assay with SW-620 colon it was 101%; in the assay with MCF7 breast, 91.5%; in the assay on HCT-116 colon it was 98.5%; in the assay on HCC-2998 colon, 110%. In the assay with KM12 colon, the growth was 101%.

Turning to `Cc1cc(Nc2ccc(C(=O)N3CCCC3)cc2)nc(NCCCNc2ccnc3cc(Cl)ccc23)n1`, the growth in the assay on T-47D breast was 77.8%; in the assay with MDA-MB-435 melanoma it was 79.6%; in the assay on SW-620 colon, 95.9%; in the assay on MCF7 breast it was 51.6%; in the assay on HCT-116 colon, 54.5%; with HCC-2998 colon, 80.9%. For the same molecule, the growth in the assay on KM12 colon is 87.4%.

As to `CC1=C(C(=O)Nc2ccccc2)C(c2ccc3c(c2)OCO3)NC(=S)N1` (stereo unspecified), the growth with T-47D breast is 101%; in the assay with MDA-MB-435 melanoma, 103%; in the assay with SW-620 colon, 107%; in the assay with MCF7 breast it was 99.8%; in the assay on HCT-116 colon, 93.2%; with HCC-2998 colon, 109%. For the same molecule, the growth with KM12 colon is 103%.

`Cc1nc2cc(O)c(O)cc2cc1Oc1ccc(NC(=O)Nc2ccc(Cl)c(Cl)c2)cc1`: the growth in the assay with T-47D breast was 62.2%; in the assay on MDA-MB-435 melanoma, 54.2%; with SW-620 colon, 49.3%; in the assay with MCF7 breast it was 76.2%; in the assay on HCT-116 colon it was 44.6%; in the assay with HCC-2998 colon it was 93.4%. Further, the growth with KM12 colon is 74.6%.

In the case of `C=CN(C(=O)N1CCN(c2cc3c(cc2F)c(=O)c(C(=O)O)cn3C2CC2)CC1)c1nc(-c2ccc(OC)cc2)cs1`, the growth with T-47D breast was 44.1%; in the assay on MDA-MB-435 melanoma it was 19.7%; in the assay with SW-620 colon, 22.2%; with MCF7 breast, 8.52% (active); in the assay on HCT-116 colon, 11.4%; with HCC-2998 colon, 34.3%. Also, the growth in the assay with KM12 colon is 21.4%.

(Values after PubChem BioAssay (NCI).)
